Source: the supplement of paper PMC9694430
Where a name gives a salt, the structure may show the parent alone.

Tests used:
Experiment in all cases: thermal shift delta Tm vs DMSO control; higher = stronger stabilization (binding)
Settings in all cases: 12.5 µM; protein concentration 2 µM
[1] = tested on: LOC_OS01G01410-cb001
How it was run: (§1)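 Compounds dissolved in DMSO were added to purified rice kinase domain constructs, which had been expressed in E. coli, for differential scanning fluorimetry. Each well held 19.5 μl of 2 μM kinase in 100 mM potassium phosphate pH 7.5, 150 mM NaCl, 10% glycerol and 5 × SYPRO Orange. Fluorescence was followed from 25°C to 95°C at a rate of 0.05°C/s. Shifts in Boltzmann-fitted melting temperature are triplicate means relative to DMSO-only protein.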

[2] = tested on: LOC_OS01G02750-cb003
How it was run: as §1

[3] = tested on: LOC_OS01G10900-cb004
How it was run: as §1

[4] = tested on: LOC_OS01G13800-cb001
How it was run: as §1

[5] = tested on: LOC_OS01G14860-cb001
How it was run: as §1

[6] = tested on: LOC_OS01G21960-cb002
How it was run: as §1

[7] = tested on: LOC_OS01G39600-cb002
How it was run: as §1

[8] = tested on: LOC_OS01G48390-cb002
How it was run: as §1

[9] = tested on: LOC_OS01G51400-cb002
How it was run: as §1

[10] = tested on: T1, LOC_OS01G52050-cb004
T1 sequence (whole entry): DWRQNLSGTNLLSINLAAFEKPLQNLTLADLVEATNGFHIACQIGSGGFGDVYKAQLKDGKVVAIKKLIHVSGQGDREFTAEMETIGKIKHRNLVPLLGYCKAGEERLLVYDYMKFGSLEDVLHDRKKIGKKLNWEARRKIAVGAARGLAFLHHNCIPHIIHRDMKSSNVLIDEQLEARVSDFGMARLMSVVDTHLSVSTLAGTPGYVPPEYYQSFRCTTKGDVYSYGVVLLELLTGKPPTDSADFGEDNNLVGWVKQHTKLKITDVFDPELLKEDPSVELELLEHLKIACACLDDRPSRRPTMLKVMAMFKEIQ
How it was run: as §1

SMILES: CCN1CCN(Cc2ccc(-c3cc4c(N[C@H](C)c5ccccc5)ncnc4[nH]3)cc2)CC1
- thermal shift delta Tm [1]: 3.01 °C
- thermal shift delta Tm [2]: 0.66 °C
- thermal shift delta Tm [3]: 3.11 °C
- thermal shift delta Tm [4]: 0.28 °C
- thermal shift delta Tm [5]: 0.24 °C
- thermal shift delta Tm [6]: 0.28 °C
- thermal shift delta Tm [7]: 2.27 °C
- thermal shift delta Tm [8]: 0.54 °C
- thermal shift delta Tm [9]: 0.24 °C
- thermal shift delta Tm [10]: 0.44 °C

SMILES: CNC(=O)c1nn(C)c2c1C(C)(C)Cc1cnc(Nc3ccc(N4CCN(C)CC4)cc3)nc1-2
- thermal shift delta Tm [1]: 2.97 °C
- thermal shift delta Tm [2]: 4.29 °C
- thermal shift delta Tm [3]: 7.64 °C
- thermal shift delta Tm [4]: -1.53 °C
- thermal shift delta Tm [5]: 0.36 °C
- thermal shift delta Tm [6]: 1.9 °C
- thermal shift delta Tm [7]: 0.04 °C
- thermal shift delta Tm [8]: 1.65 °C
- thermal shift delta Tm [9]: 0.17 °C
- thermal shift delta Tm [10]: 5.55 °C

SMILES: COc1cc(OC)cc(N(CCNC(C)C)c2ccc3ncc(-c4cnn(C)c4)nc3c2)c1
- thermal shift delta Tm [1]: 0.55 °C
- thermal shift delta Tm [2]: 1.27 °C
- thermal shift delta Tm [3]: 0.16 °C
- thermal shift delta Tm [4]: 0.03 °C
- thermal shift delta Tm [5]: 0.57 °C
- thermal shift delta Tm [6]: 0.2 °C
- thermal shift delta Tm [7]: 1.11 °C
- thermal shift delta Tm [8]: 2.48 °C
- thermal shift delta Tm [9]: 0.26 °C
- thermal shift delta Tm [10]: 2.05 °C

SMILES: Cc1ncc(-c2ccnc(Nc3ccc(S(C)(=O)=O)cc3)n2)n1C(C)C
- thermal shift delta Tm [1]: 2.46 °C
- thermal shift delta Tm [2]: 2.34 °C
- thermal shift delta Tm [3]: 0.85 °C
- thermal shift delta Tm [4]: 0.21 °C
- thermal shift delta Tm [5]: 7.5 °C
- thermal shift delta Tm [6]: 2.32 °C
- thermal shift delta Tm [7]: 2.92 °C
- thermal shift delta Tm [8]: 0.66 °C
- thermal shift delta Tm [9]: 0.48 °C
- thermal shift delta Tm [10]: 4.34 °C

SMILES: CC(=O)Nc1cccc(-n2c(=O)n(C3CC3)c(=O)c3c(Nc4ccc(I)cc4F)n(C)c(=O)c(C)c32)c1
- thermal shift delta Tm [1]: 0.31 °C
- thermal shift delta Tm [2]: 1.28 °C
- thermal shift delta Tm [3]: 0.15 °C
- thermal shift delta Tm [4]: 0.06 °C
- thermal shift delta Tm [5]: 0.12 °C
- thermal shift delta Tm [6]: 0.5 °C
- thermal shift delta Tm [7]: -0.55 °C
- thermal shift delta Tm [8]: 0.45 °C
- thermal shift delta Tm [9]: 0 °C
- thermal shift delta Tm [10]: 0.63 °C

SMILES: CCn1c(=O)c(-c2ccc(Cl)cc2Cl)cc2cnc(Nc3ccc(N4CCNCC4)c(F)c3)nc21
- thermal shift delta Tm [1]: 5.82 °C
- thermal shift delta Tm [2]: 1.71 °C
- thermal shift delta Tm [3]: 7.68 °C
- thermal shift delta Tm [4]: 0.11 °C
- thermal shift delta Tm [5]: 3.38 °C
- thermal shift delta Tm [6]: 0.97 °C
- thermal shift delta Tm [7]: 5.06 °C
- thermal shift delta Tm [8]: 2.05 °C
- thermal shift delta Tm [9]: -0.48 °C
- thermal shift delta Tm [10]: 5.06 °C

SMILES: Nc1ncccc1-c1nc2ccc(-c3ccccc3)nc2n1-c1ccc(C2(N)CCC2)cc1 [Miransertib (ARQ 092) HCl]
- thermal shift delta Tm [1]: 0.37 °C
- thermal shift delta Tm [2]: 2.32 °C
- thermal shift delta Tm [3]: 0.6 °C
- thermal shift delta Tm [4]: -0.45 °C
- thermal shift delta Tm [5]: 0.59 °C
- thermal shift delta Tm [6]: 0.09 °C
- thermal shift delta Tm [7]: 0.14 °C
- thermal shift delta Tm [8]: 0.09 °C
- thermal shift delta Tm [9]: 0.08 °C
- thermal shift delta Tm [10]: 0.78 °C

SMILES: CNc1nc(-c2ccc3c(N)n[nH]c3c2)cc(N2C[C@@H](C(=O)NC3CCCCC3)CC[C@H]2C)n1
- thermal shift delta Tm [1]: -0.44 °C
- thermal shift delta Tm [2]: 0.32 °C
- thermal shift delta Tm [3]: 0.09 °C
- thermal shift delta Tm [4]: 0.25 °C
- thermal shift delta Tm [5]: 0.55 °C
- thermal shift delta Tm [6]: 1.02 °C
- thermal shift delta Tm [7]: -5.84 °C
- thermal shift delta Tm [8]: 0.39 °C
- thermal shift delta Tm [9]: 0.44 °C
- thermal shift delta Tm [10]: 0.02 °C

SMILES: CCN(CC)CCCCNc1ncc2cc(-c3cc(OC)cc(OC)c3)c(NC(=O)NC(C)(C)C)nc2n1
- thermal shift delta Tm [1]: 0.27 °C
- thermal shift delta Tm [2]: 1.32 °C
- thermal shift delta Tm [3]: 0.9 °C
- thermal shift delta Tm [4]: 0.29 °C
- thermal shift delta Tm [5]: 0.28 °C
- thermal shift delta Tm [6]: 0.43 °C
- thermal shift delta Tm [7]: -0.12 °C
- thermal shift delta Tm [8]: 1.3 °C
- thermal shift delta Tm [9]: 0.23 °C
- thermal shift delta Tm [10]: 0.11 °C

SMILES: N#C/C(=C\c1ccc(O)c(O)c1)C(=O)NCc1ccccc1 [AG-490 (Tyrphostin B42)]
- thermal shift delta Tm [1]: 2.63 °C
- thermal shift delta Tm [2]: 17.9 °C
- thermal shift delta Tm [3]: 0.93 °C
- thermal shift delta Tm [4]: 1.74 °C
- thermal shift delta Tm [5]: 1.27 °C
- thermal shift delta Tm [6]: 1.78 °C
- thermal shift delta Tm [7]: -0.2 °C
- thermal shift delta Tm [8]: 1.08 °C
- thermal shift delta Tm [9]: 0.47 °C
- thermal shift delta Tm [10]: 0.46 °C
